Test results as given in PubChem BioAssay (Tox21).
Inconclusive results are not listed. Where a call stands in place of a potency, no number is given. The source made the active and inactive calls. The call rests on the fitted dose curve; in most records, active means well fitted cell-killing curve with a large enough effect in the repeat runs (not every such curve was filed as active); inconclusive means weak or mixed curves, or effect the other way; inactive means no such curve, though single readings can be large or run the other way.

experiment: qHTS assay to identify small molecule antagonists of the estrogen related receptor signaling pathway with the pleiotropic PPARgamma coactivator (PGC) from Tox21 10K library - cell viability counter screen (AID 1224840); conditions: PGC/ERR reporter cells viability, CellTiter-Fluor, 17.5 h; series mostly up to 92.4 µM; further: nearly all actives have a fitted effect of over 40% in size
Method in brief: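 Counter-screen for cytotoxicity: after 17.5 h compound exposure at 37 C, CellTiter-Fluor reagent added to PGC/ERR cells for 30 min and fluorescence read. Cells were seeded at 2,000 per well 6 h before dosing.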
Potency means the concentration at half of the fitted maximal effect.

Compound | Potency
COC(C)COC(C)COC(C)CO (centres undefined) | inactive
C[C@]12CCC(=O)C=C1CC[C@@H]1[C@@H]2C(=O)C[C@@]2(C)[C@H]1CC[C@]2(O)C(=O)CO | inactive
Cc1cccc([N+](=O)[O-])c1C | inactive
CCC(C)c1ccccc1O (centres undefined) | inactive
O=C(c1ccccc1)c1ccccc1O | inactive
Brc1cc(Oc2cc(Br)c(Br)c(Br)c2Br)c(Br)c(Br)c1Br | inactive
Nc1ncn([C@@H]2O[C@H](CO)[C@@H](O)[C@H]2O)c(=O)n1 | inactive
OC(CCl)CCl | inactive
CCC(C)CO (centres undefined) | inactive
Cc1ccc2c(n1)Oc1ccc(C(C)C(=O)OCC(=O)N(C)C)cc1C2 (centres undefined) | inactive
O=C(/C=C/c1ccccc1)OCc1ccccc1 | inactive
C#C[C@]1(O)CC[C@H]2[C@@H]3CCc4cc(OC)ccc4[C@H]3CC[C@@]21C | inactive
Cc1cccc(N(C)C(=S)Oc2ccc3ccccc3c2)c1 | inactive
Clc1nc(Cl)c(Cl)c(Cl)c1Cl | inactive
Cn1cnc([N+](=O)[O-])c1Sc1ncnc2nc[nH]c12 | inactive
O=CCc1ccccc1 | inactive
OC1CCCCCCCCCCC1 | inactive

Compound | Potency
OC[C@H]1O[C@@H]2O[C@H]3[C@H](O)[C@@H](O)[C@@H](O[C@H]4[C@H](O)[C@@H](O)[C@@H](O[C@H]5[C@H](O)[C@@H](O)[C@@H](O[C@H]6[C@H](O)[C@@H](O)[C@@H](O[C@H]7[C@H](O)[C@@H](O)[C@@H](O[C@H]8[C@H](O)[C@@H](O)[C@@H](O[C@H]1[C@H](O)[C@H]2O)O[C@@H]8CO)O[C@@H]7CO)O[C@@H]6CO)O[C@@H]5CO)O[C@@H]4CO)O[C@@H]3CO | inactive
CC(C)Oc1ccc2c(=O)c(-c3ccccc3)coc2c1 | inactive
Cc1ccc(C)c(O)c1C | inactive
Cc1[nH]c(=O)c(C#N)cc1-c1ccncc1 | inactive
CCCCC/C=C/C=C/C=O | inactive
c1ccncc1 | inactive
CCCCC(CC)COCC1CO1 (centres undefined) | inactive
O=C(COc1ccc(Cl)cc1)N1CCN(Cc2ccc3c(c2)OCO3)CC1 | inactive
O=[N+]([O-])c1ccc2c(c1)Cc1ccccc1-2 | inactive
CC(C)OB(OC(C)C)OC(C)C | inactive
CC(CCC(=O)O)(c1ccc(O)cc1)c1ccc(O)cc1 | inactive
CCCCc1oc2ccccc2c1C(=O)c1cc(I)c(OCCN(CC)CC)c(I)c1 | 43.6 µM (active)
CC(=O)C1(C)CC2=C(CCCC2(C)C)CC1C (centres undefined) | inactive
CCOC(=O)C(C#N)=C(c1ccccc1)c1ccccc1 | inactive
CC(C)(C)NC(=O)[C@H]1CC[C@H]2[C@@H]3CC[C@H]4NC(=O)C=C[C@]4(C)[C@H]3CC[C@]12C | inactive
C[C@]12CC[C@H]3[C@@H](CCC4=CC(=O)CC[C@@]43C)[C@@H]1CC[C@@H]2C(=O)CO | inactive
C=C(C)C(=O)OCCOC(=O)C(=C)C | inactive
